# Screening results (PubChem)
# Luciferase inh – inhibitors of firefly (Photinus pyralis) luciferase | Potency, µM (series often up to 115 µM), actives largely listed as inhibitors | AID 1347043 | 76,000 tested, 2.5% active | purified P. pyralis luciferase, luminescence, biochemical; note: nearly all actives have a fitted effect of over 65% in size
#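 Luminescence read by CCD imaging after purified firefly luciferase (10nM final) was added to substrate buffer holding 10uM D-luciferin and 10uM ATP, pH 7.5, pre-dosed with compound.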
# NIH3T3 tox – NIH 3T3 cell cytotoxicity. NIH 3T3 viability, CellTiter-Glo ATP luminescence, 48-72 h. Potency, µM (titrated, usually from 96.7 µM), inactives show at the top dose activity change, negative = cytotoxicity, most hits filed as inhibitors. 94,000 tested, 4.3% active. AID 1345082; note: nearly all actives have a fitted effect of over 55% in size
#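 ATP-dependent luminescence (CellTiter-Glo) served as the viability signal for NIH 3T3 cells treated with compound for 48 or 72 hr at 37 °C.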
# GPT2 inh – inhibitors of human GPT2 alanine aminotransferase | Recombinant GPT2, coupled pyruvate oxidase/HRP Amplex Red fluorescence | Potency, µM (series often up to 57.7 µM), for inactives: at the highest dose activity change, negative = inhibition, most hits filed as inhibitors | 100,000 tested, 0.25% active; note: nearly all actives have a fitted effect of over 60% in size
# Target sequence (Q8TD30 whole entry, looked up): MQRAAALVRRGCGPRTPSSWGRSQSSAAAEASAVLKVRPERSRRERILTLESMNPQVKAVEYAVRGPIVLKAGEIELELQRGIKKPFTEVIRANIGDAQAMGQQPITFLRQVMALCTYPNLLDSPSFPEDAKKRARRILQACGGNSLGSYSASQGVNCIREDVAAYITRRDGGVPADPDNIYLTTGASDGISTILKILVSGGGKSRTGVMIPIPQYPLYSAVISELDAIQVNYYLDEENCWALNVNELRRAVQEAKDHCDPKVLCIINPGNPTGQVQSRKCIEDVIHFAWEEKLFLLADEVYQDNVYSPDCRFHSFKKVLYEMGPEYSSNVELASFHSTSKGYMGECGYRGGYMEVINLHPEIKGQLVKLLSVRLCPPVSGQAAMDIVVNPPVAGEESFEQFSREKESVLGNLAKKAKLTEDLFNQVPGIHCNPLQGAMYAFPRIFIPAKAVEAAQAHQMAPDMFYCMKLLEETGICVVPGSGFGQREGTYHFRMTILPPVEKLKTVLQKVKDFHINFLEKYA
#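 Fluorescence of coupled pyruvate oxidase/HRP/Amplex Red system (50uM Amplex, 30 min, dark) reports pyruvate formed by GPT2. Enzyme reaction: 10ng/uL GPT2, 2mM L-alanine, 250uM a-KG, 30 min room temperature, pH 7.5; 50uM AOA control.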
# HEK cytotox – kills HEK 293 cells; 94,000 tested, 6.6% active; HEK 293 viability, ATP luminescence (CellTiter-Glo), 48-72 h; Potency, µM (titrated, usually from 115 µM), inactives show at the top dose activity change, negative = cytotoxicity, hits mostly inhibitors; note: nearly all actives have a fitted effect of over 60% in size
#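 Luminescence from cellular ATP, measured with CellTiter-Glo, indicates HEK 293 viability. Cells plated at 250 cells/well are treated with compound for 48 or 72 hr at 37 degree Celsius before reagent addition.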
# NPR1 antag – blocks ANP-stimulated signaling of human Npr1 receptor | P16066 | HEK293 hNpr1 GloSensor cGMP, ANP-stimulated luminescence | Potency, µM (highest dose often 46.3 µM), for the others: at the top dose activity change, negative = inhibition, most hits filed as inhibitors | 76,000 tested, 1.6% active | AID 1347048; calls by dose curve; note: nearly all actives have a fitted effect of over 60% in size
#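 Compound pre-incubated 30 min at room temperature on GloSensor-loaded HEK293 cells stably carrying hNpr1 and the pGS-40F cGMP biosensor. Stimulation uses hNppA at 0.1 nM final; luminescence is taken at baseline and 20 min post-agonist.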
# Starred values were filed as active, the others as inactive; i = inactive; ? = inconclusive; · = no result shown; ! = not confirmed by another sample; [ ] = another dose, or the depositor's remark. Shown are actives, neighbours in structure and some others; about 10% of the full set was active somewhere. Unless noted, calls come from the whole dose curve; as a rule, active = well fitted curve in the direction sought with a large enough effect; inconclusive = small, poorly fitted or top-dose-only effect, or another doubt; inactive = no such curve, though single readings can be large; an effect the other way counts as inactive or inconclusive. % is set by controls: 0 for no effect and ±100 for the full control effect; potency is the fitted concentration of half-maximal effect.
SMILES,Luciferase inh,NIH3T3 tox,GPT2 inh,HEK cytotox,NPR1 antag
Cn1nccc1-c1ccc2ncn(-c3ccccc3)c(=O)c2n1,?,?,-4%[88.5 µM],i,-2%[70.6 µM]
O=c1n(-c2ccc(Cl)cc2)nc2n1CCN(Cc1ccc(F)cc1)C2,·,28µM*,i,40µM*,·
CC1=C[C@@H](CNCc2ccc(Cl)cc2)[C@H](C(C)C)C[C@H]1Cc1nnc(-c2cncn2C)o1,i,40µM*,i,79µM*,-12%
O=C(Nc1nn(-c2cccc(F)c2)c2cccc(N3CCOC3=O)c12)C1CCC1,i,-23%,?,-10%,-8%
O=C1CO[C@H]2CCN(Cc3c[nH]c4ccccc34)CC[C@@H]2N1Cc1ccccc1,i,89µM*,-9%[88.5 µM],?,-4%[70.6 µM]
COc1ccccc1CC(=O)N1CCC(Cc2nc(-c3ccccc3)no2)CC1,i,?,i,?,?
COc1ccc(-c2nnc(C[C@@H]3C[C@@H](C(C)C)[C@H](CN4CCN(CCO)CC4)C=C3C)o2)cc1,i,?,i,45µM*,-4%
Cc1nc(N2CCC(NC(=O)c3cc4ccccc4[nH]3)CC2)cc(C(F)(F)F)n1,?,?,i,?,7.9µM*
COC(=O)N(C)Cc1cccc(N2CCN([S+](=O)([O-])c3c(Cl)cccc3Cl)CC2)c1F,·,?,·,14µM*,·
COCCOc1ccc2c(n1)CCN(C(=O)c1ccc(C(C)C)cc1)C2,16µM*,?,-9%,?,-7%
O=C(Nc1cccc(-c2cccc(Cl)c2)c1)C1CCN(Cc2cccc(O)c2)CC1,i,?,?,?,-28%
COc1ccc(Sc2ccc(NC(=O)c3ccccc3Cl)cc2C#N)cc1,·,·,0%,·,·
COCC(=O)N[C@H]1CO[C@H]2[C@@H]1OC[C@@H]2Nc1nccc(-c2cccc(F)c2)n1,i,?,0%[88.5 µM],100µM*,3%[70.6 µM]
Cc1noc(C)c1Cn1cc2c3c(cccc31)[C@H](CC(C)C)N[C@H](C(=O)NC1CCC1)C2,i,?,2%[88.5 µM],40µM*,0%[70.6 µM]
CC(C)S(=O)(=O)NC[C@@H]1CC(c2ccc(N3CCCC3)c(F)c2)=NO1,·,·,i,·,·
COC(=O)C1=C(C)N=C2SC=C(CC(=O)NCC3CCCO3)N2C1c1ccccc1F (centres undefined),i,-21%,0%,-27%,-12%
O=C1NC2(CCCN(Cc3ccsc3)C2)COc2ccccc21 (centres undefined),i,40µM*,i,79µM*,-21%[70.6 µM]
O=C(c1ccoc1)N1CCc2onc(C(c3ccccc3)c3ccccc3)c2C1,?,?,i,?,-23%
CCc1ccc(CNC(=O)C2(c3ccc(NC(=O)C(C)C)cc3)CCC2)cc1,i,-12%,-20%,?,-6%
CN(C)C(=O)CCc1ccc(CC2CCN(C(=O)CCC3CCCC3)CC2)cc1,·,?,-4%,25µM*,·
CCCc1nc(C(=O)N2CCN(c3nc4ccccc4s3)CC2)cs1,i,?,0%[11.5 µM],?,?
N#Cc1ccc(CN2CCC(c3nc4ccncc4[nH]3)C2)cc1 (centres undefined),i,?,-2%,?,-5%[70.6 µM]
Cc1ccccc1N(C)C1CN(Cc2ccccc2)C1,i,89µM*,?,?,-8%[70.6 µM]
Fc1ccc(CN2CC[C@H](c3nc4cc(Cl)ccc4o3)C2)cc1F,i,?,?,89µM*,-28%[70.6 µM]
COc1ccc(-c2cc(N3CCCC(NC(=O)c4sccc4C)C3)n[nH]2)cc1 (centres undefined),25µM*,-26%,-26%,?,-13%
SMILES,Luciferase inh,NIH3T3 tox,GPT2 inh,HEK cytotox,NPR1 antag
COc1cccc(-c2ccc(CN3CCCC(NC(=O)c4ccncc4)C3)cc2)c1 (centres undefined),·,?,3%,22µM*,·
O=c1n(-c2cccc(Cl)c2)nc2n1CCN(Cc1ccccc1)C2,·,?,3%,?,·
O=C(NC1CCCC1)NC1CCN(Cc2cccc(-c3ccc(F)cc3F)c2)CC1,·,?,·,35µM*!,·
Cc1ccc(C(=O)NC2CCN(Cc3cccc(-c4cccc(C)c4)c3)CC2)cc1,·,32µM*,i,40µM*,·
CC(C)(C)OCC(O)CN1CCC(=O)N(CC2CC2)Cc2ccccc21 (centres undefined),·,-21%,·,?,·
COc1ccc(CN2CCC3(CC2)CN[S+](=O)([O-])c2ccccc2N3)cc1,i,-23%,i,?,0%
c1ccc(-c2cc3c(cn2)NCCN(Cc2ccsc2)C3)cc1,?,?,-8%[88.5 µM],?,0%[70.6 µM]
Cc1nn2c(c1-c1ccccc1N1CCCC1)N(C(=O)c1ccc(F)cc1)CCC2,i,?,3%[88.5 µM],71µM*,-16%[70.6 µM]
CCCCn1c(=O)c(C(=O)N2CCN(C(=O)c3ccccc3OC)CC2)nc2cccnc21,·,-21%,i,-6%,·
CCOc1ccc(-c2cc3c(=O)n(CCNC(=O)c4ccccc4)ccn3n2)cc1,?,-1%,i,-4%,0%
O=C(c1cccc(O)c1)N1CC(CNc2ccccc2)C2(C1)CN(c1ccccc1)C2 (centres undefined),i,50µM*,-12%[88.5 µM],63µM*,-8%[70.6 µM]
COc1cccc(-c2cccc(C(=O)N3CCN(C(=O)C4CCCC4)CC3)c2)c1,·,?,-4%,?,·
NC(=O)N1CCCC(C(=O)N2CCN(c3nsc4ccccc34)CC2)C1 (centres undefined),i,?,1%,25µM*,1%
COc1ccc(C(=O)NC2CCN(c3ccnc4ccnn34)CC2)cc1,·,-13%,5%,-12%,·
Cc1ccc(C)c(S(=O)(=O)N2CCCCC2c2noc(COCC3CC3)n2)c1 (centres undefined),i,?,i,?,-19%
O=C(NCCc1ccccc1F)c1ccc2nc(-c3cccnc3Cl)oc2c1,·,-26%,2%,40µM*,·
CN(C)C(=O)[C@@H]1CN(Cc2c(F)cccc2Cl)C[C@H]1CO,i,i,4%,i,-3%
O=C(N[C@H]1CO[C@H]2[C@@H]1OC[C@@H]2n1nnnc1-c1ccc2c(c1)OCO2)c1ccccc1,i,?,0%[88.5 µM],79µM*,?
CC(C)CCN1C[C@@H]2[C@H](C1)N(CCOc1ccccc1)C(=O)C(C)(C)[S+]2(=O)[O-],i,?,i,112µM*,5%[70.6 µM]
